Records with an inconclusive call do not appear. Where a call stands in place of a potency, no number is given. Activity calls are given as the source filed them. The call rests on the fitted dose curve; in most records, active means well fitted cell-killing curve with a large enough effect; inconclusive means small, poorly fitted or top-dose-only effect, or effect the other way; inactive means flat fitted curve, though single readings scatter. Where a SMILES comes first, the peptide text is derived from it.
tested on: Hek293T; assay: Primary qHTS to identify gynecologic anti-cancer compounds using libraries of approved drugs and bioactive compounds (AID 1345084); settings: Gynecologic cancer cell panel viability, ATPlite luminescence, 48 h, control line for the selectivity index; series mostly up to 57.5 µM; further: nearly all actives have a fitted effect of over 55% in size
Procedure, shortened: (§1)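 Cytotoxicity screen measuring ATP content by luciferase luminescence. Each compound is applied at five concentrations for 48 h at 37 C with 5% CO2.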

Compound | Potency
COC(=O)C1C(O)CCC2CN3CCc4c([nH]c5ccccc45)C3CC21 (stereo not drawn) | inactive
CC(C)=C1C[C@@]2(C)C(=CC1=O)CC[C@@H](O)[C@@H]2C | inactive
Cc1ccccc1NC(=O)Nc1ccc(CN2C(=O)N([C@@H](CC(C)C)C(=O)N[C@@H](CC(=O)O)c3ccccc3)C(=O)C2(C)C)cc1 | inactive
CCOC(=O)C(CCc1ccccc1)NC1CCCN2CCCC(C(=O)O)N2C1=O (stereo not drawn) | inactive
COc1c(-c2ccc(O)cc2)cc(OC)c2c1oc1cc(O)c(OC3OC(CO)C(O)C3O)cc12 (stereo not drawn) | inactive

tested on: JEG-3; assay: as above; settings: Gynecologic cancer cell panel viability, ATPlite luminescence, 48 h; series mostly up to 57.5 µM
Procedure, shortened: as §1

Compound | Potency | activity change, negative = cytotoxicity
COc1cc(/C=C/C(=O)O[C@H]2C[C@@H]3C(C(=O)O)=CO[C@@H](O[C@@H]4O[C@H](CO)[C@@H](O)[C@H](O)[C@H]4O)[C@@H]3[C@H]2C)ccc1O | inactive | –
H-DPPDPDRFYGMM-NH2 | inactive | –
CC1(C)C=Cc2c(ccc3c2N=C2C(C)(C)[C@@H]4C[C@]56CCCN5C(=O)[C@@]4(C[C@]23O)NC6=O)O1 | inactive | –
O=C(OC[C@H]1O[C@@H](Oc2ccccc2COC(=O)C2(O)C=CCCC2O)[C@H](O)[C@@H](O)[C@@H]1O)c1ccccc1 (stereo partly drawn) | inactive | –
Cc1cc(CNC(=O)c2cc(C(=O)NCc3ccc(F)c(C)c3)ncn2)ccc1F | inactive | –
CC(C)=CC1C[C@](C)(O)[C@@H]2[C@H]3CCC4[C@@]5(C)CC[C@H](O[C@@H]6OC[C@H](O)[C@H](O[C@@H]7O[C@H](CO[C@@H]8O[C@H](CO)[C@@H](O)[C@H](O)[C@H]8O)[C@@H](O)[C@H](O)[C@H]7O)[C@H]6O[C@@H]6O[C@@H](C)[C@H](O)[C@@H](O)[C@H]6O)C(C)(C)[C@@H]5CC[C@@]4(C)[C@@]34CO[C@@]2(C4)O1 (stereo partly drawn) | – | 8.28% [at 11.6 µM] (inactive)
CC(=O)NCC1CN(c2ccc(-c3ccc(CNCc4cn[nH]n4)cc3)c(F)c2)C(=O)O1 (stereo not drawn) | inactive | –
COC(=O)[C@H](Cc1ccc([N+](=O)[O-])cc1)NC(=O)c1cccc2ccccc12 | inactive | –
Cn1nccc1-c1ccccc1Oc1ccc(S(=O)(=O)Nc2nccs2)cc1C#N | inactive | –
CSCC1OC(n2cnc3c(N)ncnc32)C(O)C1O (stereo not drawn) | inactive | –
CC1CCC2C(C(=O)O)=CC3(O)CC(C)(C)CC123 (stereo not drawn) | inactive | –
COc1cccc(CNc2ccc(S(=O)(=O)Nc3nc4ccccc4s3)cc2)c1O | inactive | –
CC(=O)NC(Cc1ccccc1)C(=O)NC(C(=O)O)C(C)C (stereo not drawn) (Ac-Phe-Val-OH; configuration not given here) | inactive | –
C=C1CCC2C(C)(C(=O)OC)CCCC2(C)C1CCC1=CCOC1=O (stereo not drawn) | inactive | –
CC1=C2CC3C(CCC3(C)O)C(C)(O)CC2OC1=O (stereo not drawn) | inactive | –
Cc1occc1C(=O)n1ccnc1 | inactive | –
COc1cc(C(CO)CO[C@@H]2O[C@H](CO)[C@@H](O)[C@H](O)[C@H]2O)ccc1O (stereo partly drawn) | inactive | –
O=C(O)CC1(O)C(=O)Nc2ccccc21 (stereo not drawn) | inactive | –
CN(C)C(=O)C(O)C(Cc1ccccc1)NC(=O)c1cc2cc(Cl)ccc2[nH]1 (stereo not drawn) | inactive | –

Compound | Potency | activity change, negative = cytotoxicity
O=C(CCc1ccccc1)c1c(O)c([C@@H]2O[C@H](CO)[C@@H](O)[C@H](O)[C@H]2O)c(O)c([C@@H]2O[C@H](CO)[C@@H](O)[C@H](O)[C@H]2O)c1O | inactive | –
CC(O)C1NC(=O)C2CCCN2C1=O (stereo not drawn) | inactive | –
CC1(C)OC(=O)CC(O)C2(C)C1CC(=O)C1(C)C2C(O)CC2(C)C(c3ccoc3)OC(=O)C3OC321 (stereo not drawn) | inactive | –
CC(=O)OC1CCC2(C)C(CCC3(C)C2CC=C2C4CC(C)(C)CCC4(C)CCC23C)C1(C)C(=O)O (stereo not drawn) | inactive | –
C=C(CCO)C(=O)OCC1OCC(OC(=O)C(=C)CCO[C@@H]2O[C@H](COC(=O)C(=C)CCO[C@@H]3O[C@H](CO)[C@@H](O)[C@H](O)[C@H]3O)[C@@H](O)[C@H](O)[C@H]2O)C(O)C1O (stereo partly drawn) | inactive | –
CC(C)C1CCC(CO)=CC1/C=C(\CO)C(=O)OCC1(O)CCC(C(C)C)C2C=C(C(=O)O)COC(=O)C21 (stereo not drawn) | inactive | –
Fc1cccc(CN(C2=NCCN2)c2c(Cl)cccc2Cl)c1 | inactive | –
C[C@]12CCC[C@](C)(C(=O)O)C1CCC13CC(CO)C(CCC12)C3 (stereo partly drawn) | inactive | –
O=C(/C=C/c1ccc(O)cc1)OC[C@H]1O[C@H](O[C@@]2(CO)O[C@@H](CO)[C@H](O)[C@H]2O)[C@H](O)[C@@H](O)[C@@H]1O | inactive | –
c1ccc2c(Nc3nnc(-c4ccncc4)s3)cccc2c1 | inactive | –
C/C=C/C=C/C=C/C(=O)O[C@@H]1[C@@H](OC)C2=C(C(=O)N(C(CCC(=O)O)C(=O)O)C2)[C@@]2(C)CCCC(C)(C)[C@H]12 (stereo partly drawn) | inactive | –
O=C(OC[C@H]1O[C@@H](Oc2ccccc2CO)[C@H](O)[C@@H](O)[C@@H]1O)c1ccccc1 | inactive | –
C[C@H]1[C@@H](O)[C@H](O)C2[C@]3(C)C([C@@H](O)[C@H]4OC(=O)[C@@H]1[C@@]24C)[C@](C)(O)C=C[C@H]3O[C@@H]1O[C@H](CO)[C@@H](O)[C@H](O)[C@H]1O (stereo partly drawn) | inactive | –
COc1ccc(C(=O)NCc2cc(C(C)C)no2)cc1OC1CCN(C)CC1 | inactive | –
COC(=O)C1C(O)CCC2CN3CCc4c([nH]c5ccccc45)C3CC21 (stereo not drawn) | inactive | –
CC(C)=C1C[C@@]2(C)C(=CC1=O)CC[C@@H](O)[C@@H]2C | inactive | –
Cc1ccccc1NC(=O)Nc1ccc(CN2C(=O)N([C@@H](CC(C)C)C(=O)N[C@@H](CC(=O)O)c3ccccc3)C(=O)C2(C)C)cc1 | inactive | –
CCOC(=O)C(CCc1ccccc1)NC1CCCN2CCCC(C(=O)O)N2C1=O (stereo not drawn) | inactive | –
COc1c(-c2ccc(O)cc2)cc(OC)c2c1oc1cc(O)c(OC3OC(CO)C(O)C3O)cc12 (stereo not drawn) | inactive | –

From PubChem BioAssay (NCATS)
